In PubChem BioAssay:

Experiment: splicing luciferase reporter signal modulators, primary screen, spliceosome inhibition project, cell-based, HEK293, splice +/- reporter (AID 1101);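 note: HEK293 cells carrying a splicing-competent luciferase reporter gene; test concentration not given here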
Details: luminescence, 24 h, higher = more signal, called active from +8 up or from −8 down

z-score, inactive:
O=C(O)[C@H](Cc1ccccc1)n1cc(-c2ccccn2)nn1 -0.27, COC(=O)c1c(CC[C@@H](CO)NC(=O)N[C@H](Cn2cc(-c3ccccc3C)nn2)C(C)C)oc(C(C)=O)c1C(=O)OC -1.71, COc1ccc(NN2C(C(O)c3ccco3)C=CC3C(=O)N(C4CCCCC4)C(=O)C32)cc1 (stereo not given) 0.157, Cc1c(NC(=O)/C(C#N)=C/C=C/c2ccc(N(C)C)cc2)c(=O)n(-c2ccccc2)n1C -0.0455, CN1C2C=C(CCCO)C(C3C(=O)N(C(N)=O)C(=O)C32)C1c1cccs1 (stereo not given) 0.359, CC(C)CNC(=O)[C@@]1(c2ccc([N+](=O)[O-])cc2)CC(=O)N(C2CCCCC2)[C@@H]1c1ccc(CO)cc1I -0.721, COCCOC(=O)N1C(=O)[C@@]2(c3cc(C#CC4(O)CCCCCC4)ccc31)[C@H](C(N)=O)[C@H]1C(=O)O[C@H](c3ccccc3)[C@H](c3ccccc3)N1[C@@H]2c1ccc(O)cc1 -0.538, COC(=O)[C@@]1(Cc2ccccc2)[C@H]2c3cc(C(=O)N4CCCC4)n(Cc4cc(F)cc5c4OCOC5)c3C[C@H]2CN1C(=O)c1ccccc1 -0.955, CCOC(=O)C[C@H]1[C@H](OC(=O)c2ccccc2-c2ccccc2)[C@@H](NC(=O)CC(C)C)c2cc(OCCCO)ccc2N1C(=O)c1ccc2ccccc2n1 -0.263, C=CCN1Cc2ccccc2C[C@@]2(N=C(c3ccc(OCCCO)cc3)O[C@H]2c2ccccc2)C1=O 6.55, COCCOC(=O)N1C(=O)[C@@]2(c3cc(C#CC4(O)CCCCCC4)ccc31)[C@H](C(=O)N1CCCCCCC1)[C@H]1C(=O)O[C@H](c3ccccc3)[C@H](c3ccccc3)N1[C@@H]2c1ccc(OCCO)cc1 0.225, CN1C(=O)C2C=CC(C(O)c3c(F)cccc3Cl)N(Nc3ccccc3)C2C1=O (stereo not given) 1.29, CCCC=C(CCC)[C@@H](NP(=O)(c1ccccc1)c1ccccc1)c1ccc(C(F)(F)F)cc1 -0.139, O=C1O[C@@H](c2ccccc2)[C@@H](c2ccccc2)N2[C@@H](c3ccc(O)cc3)[C@]3(C(=O)Nc4ccc(C#CCCO)cc43)[C@@H](C(=O)NC[C@H](O)c3ccccc3)[C@H]12 0.0041, CCN(CC)c1ccc(N2CC=CC34O[C@@H]5/C=C\CCC(C)OC(=O)C5[C@H]3C(=O)N(CCO)[C@@H]4C2=O)cc1 (stereo not given in full) 0.00168, Cc1ccc(S[C@]2(C(=O)NCCN3CCOCC3)CC(=O)N(Cc3ccccc3C(F)(F)F)[C@@H]2c2ccc(CO)cc2I)cc1 -1.55, C=CCNC(=O)[C@@H]1[C@H]2C(=O)O[C@H](c3ccccc3)[C@H](c3ccccc3)N2[C@H](c2ccc(OCCO)cc2)[C@@]12C(=O)N(C(=O)OCCOC)c1ccc(C#CC3=CCCCC3)cc12 -0.57, COC(=O)[C@@]1(Cc2ccccc2)[C@H]2c3cc(C(=O)N4CCCC4)[nH]c3C[C@H]2CN1C(=O)c1ccccc1 -0.0516, C=CCOC(=O)[C@@H]1[C@H]2C(=O)O[C@H](c3ccccc3)[C@H](c3ccccc3)N2[C@H](c2ccc(OCCOC(=O)[C@H]3C[C@H]4C(=O)N[C@@H](CCCC[N+](C)(C)C)C(=O)N4[C@H]3c3ccc(O)cc3)cc2)[C@@]12C(=O)Nc1ccc(I)cc12 -0.178, COc1c(C)cc(-c2cc3c(c(Cc4ccccc4)n2)[Si](C(C)C)(C(C)C)OC3)cc1C -0.206, COCCOC(=O)N1C(=O)[C@@]2(c3cc(C#CC4(O)CCCCCC4)ccc31)[C@H](c1ccccc1OCCO)N1[C@H](c3ccccc3)[C@H](c3ccccc3)OC(=O)[C@H]1[C@@H]2C(N)=O -0.349, CC(C)C(O)C1C=CC2C(=O)N(C)C(=O)C2N1Nc1ccccc1 (stereo not given) 1.01, CC(=O)N1Cc2ccccc2C[C@]2(N=C(c3ccc(OCCCO)cc3)O[C@@H]2c2ccccc2)C1=O -2.31, CCOC(=O)[C@@H]1[C@@H]2C(=O)N(CC)C(=O)[C@@H]2C[C@@H]1Sc1ccccc1 1.33, O=C1OCCC=C[C@H]2OC34C=CCN(c5ccc(Cl)cc5)C(=O)[C@H]3N(CCCCCO)C(=O)[C@@H]4C12 (stereo not given in full) -0.443
